# Measurements reported in the supplement of paper PMC8975748.
# Structures can show the parent of a compound that is named as a salt. ± gives the standard deviation of the averaged measurements.
# Assays:
# [1] = system: Saccharomyces cerevisiae BY4741 SeMeCo community; experiment: mean cell size (pixel area) (pixels); higher = larger cells; conditions: 10 µM; 24 h; SM minimal medium
# In short: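 Mean cell pixel area per well was determined by automated confocal microscopy with Harmony analysis of paraformaldehyde-fixed cells. The cells, a Saccharomyces cerevisiae BY4741 community of four plasmids that each complement one auxotrophy and carry a fluorescent marker, were incubated for 24 h with drug at a final 10 µM in SM medium in 384-well plates. Numbers are averaged over 3 replicates. Same SeMeCo high-content imaging drug screen: Selleck FDA-approved drugs at 10 µM, 24 h in SM medium, 384-well plates, 3 replicates.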
# [2] = system: Saccharomyces cerevisiae BY4741 SeMeCo community; experiment: z-score of prototroph abundance vs DMSO median; higher = larger share of this subpopulation than in DMSO controls; conditions: 10 µM; 24 h; SM minimal medium; subpopulation (auxotrophy): Prototroph
# In short: (§1)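 Cells of a Saccharomyces cerevisiae BY4741 community, carrying four plasmids that each restored one auxotrophy and encoded a distinct fluorescent protein, were pre-grown overnight to OD600 1.0 and diluted to 0.3. A 70 µl volume was added to 384-well plates acoustically predosed with library drugs (10 µM final) and grown 24 h in minimal SM medium. After paraformaldehyde fixation, automated confocal microscopy was used, with single-auxotroph fluorescent strains for thresholds and autofluorescence correction. The abundance of each subpopulation was scored as a z-score against the vehicle-well median.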
# [3] = system: Saccharomyces cerevisiae BY4741 SeMeCo community; experiment: z-score of subpopulation abundance vs DMSO median, subpopulation auxotrophic for M; higher = larger share of this subpopulation than in DMSO controls; conditions: 10 µM; 24 h; SM minimal medium; subpopulation (auxotrophy): M
# In short: as §1
# [4] = system: Saccharomyces cerevisiae BY4741 SeMeCo community; experiment: z-score of subpopulation abundance vs DMSO median, subpopulation auxotrophic for L; higher = larger share of this subpopulation than in DMSO controls; conditions: 10 µM; 24 h; SM minimal medium; subpopulation (auxotrophy): L
# In short: as §1
# [5] = system: Saccharomyces cerevisiae BY4741 SeMeCo community; experiment: z-score of subpopulation abundance vs DMSO median, subpopulation auxotrophic for U; higher = larger share of this subpopulation than in DMSO controls; conditions: 10 µM; 24 h; SM minimal medium; subpopulation (auxotrophy): U
# In short: as §1
# [6] = system: Saccharomyces cerevisiae BY4741 SeMeCo community; experiment: z-score of subpopulation abundance vs DMSO median, subpopulation auxotrophic for H; higher = larger share of this subpopulation than in DMSO controls; conditions: 10 µM; 24 h; SM minimal medium; subpopulation (auxotrophy): H
# In short: as §1
# [7] = system: Saccharomyces cerevisiae BY4741 SeMeCo community; experiment: z-score of subpopulation abundance vs DMSO median, subpopulation auxotrophic for LU; higher = larger share of this subpopulation than in DMSO controls; conditions: 10 µM; 24 h; SM minimal medium; subpopulation (auxotrophy): LU
# In short: as §1
# [8] = system: Saccharomyces cerevisiae BY4741 SeMeCo community; experiment: z-score of subpopulation abundance vs DMSO median, subpopulation auxotrophic for HM; higher = larger share of this subpopulation than in DMSO controls; conditions: 10 µM; 24 h; SM minimal medium; subpopulation (auxotrophy): HM
# In short: as §1
# [9] = system: Saccharomyces cerevisiae BY4741 SeMeCo community; experiment: z-score of subpopulation abundance vs DMSO median, subpopulation auxotrophic for HU; higher = larger share of this subpopulation than in DMSO controls; conditions: 10 µM; 24 h; SM minimal medium; subpopulation (auxotrophy): HU
# In short: as §1
# [10] = system: Saccharomyces cerevisiae BY4741 SeMeCo community; experiment: z-score of subpopulation abundance vs DMSO median, subpopulation auxotrophic for UM; higher = larger share of this subpopulation than in DMSO controls; conditions: 10 µM; 24 h; SM minimal medium; subpopulation (auxotrophy): UM
# In short: as §1
# [11] = system: Saccharomyces cerevisiae BY4741 SeMeCo community; experiment: z-score of subpopulation abundance vs DMSO median, subpopulation auxotrophic for HL; higher = larger share of this subpopulation than in DMSO controls; conditions: 10 µM; 24 h; SM minimal medium; subpopulation (auxotrophy): HL
# In short: as §1
# [12] = system: Saccharomyces cerevisiae BY4741 SeMeCo community; experiment: z-score of subpopulation abundance vs DMSO median, subpopulation auxotrophic for HLU; higher = larger share of this subpopulation than in DMSO controls; conditions: 10 µM; 24 h; SM minimal medium; subpopulation (auxotrophy): HLU
# In short: as §1
# [13] = system: Saccharomyces cerevisiae BY4741 SeMeCo community; experiment: z-score of subpopulation abundance vs DMSO median, subpopulation auxotrophic for HLM; higher = larger share of this subpopulation than in DMSO controls; conditions: 10 µM; 24 h; SM minimal medium; subpopulation (auxotrophy): HLM
# In short: as §1
# [14] = system: Saccharomyces cerevisiae BY4741 SeMeCo community; experiment: z-score of subpopulation abundance vs DMSO median, subpopulation auxotrophic for HUM; higher = larger share of this subpopulation than in DMSO controls; conditions: 10 µM; 24 h; SM minimal medium; subpopulation (auxotrophy): HUM
# In short: as §1
# [15] = system: Saccharomyces cerevisiae BY4741 SeMeCo community; experiment: z-score of subpopulation abundance vs DMSO median, subpopulation auxotrophic for LUM; higher = larger share of this subpopulation than in DMSO controls; conditions: 10 µM; 24 h; SM minimal medium; subpopulation (auxotrophy): LUM
# In short: as §1
# [16] = system: Saccharomyces cerevisiae BY4741 SeMeCo community; experiment: z-score of subpopulation abundance vs DMSO median, subpopulation auxotrophic for HLUM; higher = larger share of this subpopulation than in DMSO controls; conditions: 10 µM; 24 h; SM minimal medium; subpopulation (auxotrophy): HLUM
# In short: as §1
# [17] = system: Saccharomyces cerevisiae BY4741 SeMeCo community; experiment: z-score of subpopulation abundance vs DMSO median, subpopulation auxotrophic for LM; higher = larger share of this subpopulation than in DMSO controls; conditions: 10 µM; 24 h; SM minimal medium; subpopulation (auxotrophy): LM
# In short: as §1
Structure (SMILES),mean cell size [1],z-score of prototroph abundance [2],z-score of subpopulation abundance [3],z-score of subpopulation abundance [4],z-score of subpopulation abundance [5],z-score of subpopulation abundance [6],z-score of subpopulation abundance [7],z-score of subpopulation abundance [8],z-score of subpopulation abundance [9],z-score of subpopulation abundance [10],z-score of subpopulation abundance [11],z-score of subpopulation abundance [12],z-score of subpopulation abundance [13],z-score of subpopulation abundance [14],z-score of subpopulation abundance [15],z-score of subpopulation abundance [16],z-score of subpopulation abundance [17]
CC(=O)[C@H]1CC[C@H]2[C@@H]3CCC4=CC(=O)CC[C@]4(C)[C@H]3CC[C@]12C [Progesterone],12.5 ± 0.23,0.96,0.64,-1.51,-0.24,-1.35,-1.24,-0.71,-0.6,0.01,-0.85,-1.13,-0.24,-0.62,-0.61,-1,–
C=CC[C@@H]1/C=C(\C)C[C@H](C)C[C@H](OC)[C@H]2O[C@@](O)(C(=O)C(=O)N3CCCC[C@H]3C(=O)O[C@H](/C(C)=C/[C@@H]3CC[C@@H](O)[C@H](OC)C3)[C@H](C)[C@@H](O)CC1=O)[C@H](C)C[C@@H]2OC [Tacrolimus (FK506)],12.02 ± 0.1,-1.63,2.07,0.71,–,1.87,-1.01,–,1.08,1.02,1.89,1.27,1.8,1.84,1.93,–,0.93
OCCN1CCN(CCCN2c3ccccc3Sc3ccc(C(F)(F)F)cc32)CC1 [Fluphenazine dihydrochloride],12.4 ± 0.097,-0.57,-0.08,1.3,-0.38,1.1,0.63,0.59,0.37,-1.12,1.51,1.24,1.11,-0.44,0.9,0.51,–
CC(C)Cc1ccc(C(C)C(=O)O)cc1 (configuration not stated) [Ibuprofen Lysine],13 ± 0.042,3.98,-0.7,-0.17,–,-0.2,-4.01,–,–,-4.66,–,-1.49,-0.36,-3.01,-2.47,-1.27,-0.77
CCCc1cc(C(N)=S)ccn1 [Protionamide],12.4 ± 0.19,0.19,0.32,0.04,-0.66,–,-0.68,–,–,0.32,-0.83,-0.42,-0.03,0.47,-0.28,-0.96,0.16
Oc1c(Br)cc(Br)c2cccnc12 [Broxyquinoline],14.7 ± 0.16,-16.8,3.22,0.17,-3.11,–,6.62,–,–,6.77,10.5,27.1,49.4,15.8,12.8,44.9,5.88
Cn1c([N+](=O)[O-])cnc1COC(N)=O [Ronidazole],12.5 ± 0.033,1.22,-0.37,-0.01,0.01,-1.34,-0.22,-1.32,-1.13,-0.8,-0.38,-0.68,-0.96,-0.57,-0.5,-0.24,–
C=CCc1ccc(O)c(-c2ccc(O)c(CC=C)c2)c1 [Honokiol],12.6 ± 0.22,1.92,-0.54,-0.29,–,-1.34,-1.84,–,-1.64,-1.43,–,-1.04,-0.37,-1.19,-1.08,-0.84,-0.63
CC[C@H](C)C(=O)O[C@H]1C[C@@H](C)C=C2C=C[C@H](C)[C@H](CC[C@@H]3C[C@@H](O)CC(=O)O3)[C@H]21 [Lovastatin],11.9 ± 0.13,-1.34,0.85,-0.96,0.87,-0.06,0.16,0.4,0.59,1.08,0.97,0.37,0.86,1.12,0.48,0.35,–
CCOc1cc(N)c(Cl)cc1C(=O)NCC1CN(Cc2ccc(F)cc2)CCO1 (configuration not stated) [Mosapride],12.5 ± 0.23,0.05,0.39,-0.65,-0.39,0.06,0.77,-0.23,0.02,-0.47,-0.5,-0.42,0.45,0.4,-0.04,0.05,–
CC[C@H](C)C(=O)O[C@H]1C[C@H](O)C=C2C=C[C@H](C)[C@H](CC[C@@H](O)C[C@@H](O)CC(=O)O)[C@H]21 [Pravastatin sodium],12.3 ± 0.26,–,0.01,2.2,-0.09,–,1.81,0.12,0.26,0.47,0.84,-0.65,0.62,-0.32,0.57,2.71,–
COCCCOc1ccnc(C[S+]([O-])c2nc3ccccc3[nH]2)c1C (configuration not stated) [Rebeprazole sodium],12.5 ± 0.13,-0.38,0.58,-0.68,0.15,–,-0.77,0.23,-0.49,0.75,-0.55,1.09,-0.22,0.36,0.11,0.04,–
OCCN1CCN(CCCN2c3ccccc3Sc3ccc(Cl)cc32)CC1 [Perphenazine],12.3 ± 0.2,-0.28,-0.42,-0.47,0.29,0.04,0.15,–,0.72,–,0.11,0.1,0,0.73,–,-0.22,-0.01
Nc1ccc2cc3ccc(N)cc3nc2c1 [Proflavine],12.11 ± 0.034,6.61,2.16,-7.48,-7.03,–,-7.09,2.14,-6.17,-7.18,-3.92,-4.19,-2.42,-4.57,-4.39,-1.99,–
